The target of assay [1] is Nuclear receptor subfamily 1 group I member 2 (Homo sapiens) (UniProt O75469). Put plainly: Dual reporter qHTS for agonist of Pregnane X Receptor (hPXR) against the NCATS DSHEA and TCM libraries: Luminescence readout (AID 1920059). Also: 0% is about no effect. The essentials:
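Luminescent PXR reporter read (ONE-Glo) after a CellTiter-Fluor viability read, following 24 h, 37C treatment of HepG2 cells stably carrying hPXR-Luc.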

Assay [2] has the same target. Put plainly: Dual reporter qHTS for antagonist of Pregnane X Receptor (hPXR) against the NCATS DSHEA and TCM libraries: Luminescence Readout (AID 1920060).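 Also: HepG2 cells carrying hPXR luciferase reporter stimulated with rifampicin at 2 µM; 0% is about no effect.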 Summed up:
(§1)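 In antagonist mode, 2 uM rifampicin was added to hPXR-Luc HepG2 cells alongside test substances, incubated 24 h at 37 C; luminescence gave reporter activity, and CellTiter-Fluor fluorescence (405/540 nm) gave viability.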
A general note: In qHTS, concentration-response curves come from the screen itself.

A short description of assay [3]: Dual reporter qHTS for antagonist of Pregnane X Receptor (hPXR) against the NCATS DSHEA and TCM libraries: Fluorescence Readout (AID 1920061). Also: 0% is about no effect. The essentials:
as §1

Assay [4] can be described thus: qHTS profiling for inhibitors of Plasmodium falciparum proliferation (AID 504749). Also: nearly all actives have a fitted effect of over 60% in size. Also: potency is read from the fitted curve at half-maximal effect.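 As to activity, negative = inhibition: 0% = DMSO vehicle and full inhibition = artemisinin control.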 The following applies: P. falciparum in erythrocytes, SYBR Green DNA, 72 h, at 28.7 µM (top of the series). Summed up:
(§2)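 In a 72 h erythrocytic culture (37 C, humidified, 5% CO2) at 2.5% hematocrit and 0.3% starting parasitemia, compounds were tested; SYBR Green I in detergent lysis buffer stained parasite DNA overnight.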

A further assay has as its system 3D7. The assay is described as above. The following applies: P. falciparum in erythrocytes, SYBR Green DNA, 72 h; series mostly up to 28.7 µM. Summed up: as §2
The subject of a further assay is 7G8. The assay is described as above. The conditions noted are these: P. falciparum in erythrocytes, SYBR Green DNA, 72 h; series mostly up to 28.7 µM. Summed up:
as §2

For another assay, the system named is AA1029. The description is as above. The following applies: P. falciparum in erythrocytes, SYBR Green DNA, 72 h; series mostly up to 28.7 µM. The essentials: as §2
A further assay deals with AS120. Described as above. The conditions noted are these: P. falciparum in erythrocytes, SYBR Green DNA, 72 h; series mostly up to 28.7 µM. Summed up:
as §2

A further assay relates to ATS189. The description is as above. The following applies: P. falciparum in erythrocytes, SYBR Green DNA, 72 h; series mostly up to 28.7 µM. The essentials: as §2
Assay [5] is described as follows: qHTS drug screen for cell cycle checkpoint inhibitors in PARPi-resistant BRCA-mutant ovarian cancer cell lines. (AID 1963452; calls by dose curve). The following applies: PEO1/OlaR viability, CellTiter-Glo luminescence, 96 h, stronger effect = lower value. Summed up:
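PEO1, PEO4 and PEO1/OlaR ovarian cancer cells, 600 per well, exposed 96 h at 37C to a dilution series. Viability read by CellTiter-Glo luminescence, normalized to DMSO and empty wells; activity summarized as Z-AUC.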

The mark [6] stands for this setting: measured here: PEO1 parental Z-AUC.

Inconclusive results are not listed. The source made the active and inactive calls. Unless noted, calls follow the shape of the dose curve; as a rule, active = well fitted curve in the direction sought with a large enough effect; inconclusive = small, poorly fitted or top-dose-only effect, or another doubt; inactive = no such curve, though single readings can be large; an effect the other way counts as inactive or inconclusive.

Sequence of Nuclear receptor subfamily 1 group I member 2 (Homo sapiens) (O75469 whole entry, looked up): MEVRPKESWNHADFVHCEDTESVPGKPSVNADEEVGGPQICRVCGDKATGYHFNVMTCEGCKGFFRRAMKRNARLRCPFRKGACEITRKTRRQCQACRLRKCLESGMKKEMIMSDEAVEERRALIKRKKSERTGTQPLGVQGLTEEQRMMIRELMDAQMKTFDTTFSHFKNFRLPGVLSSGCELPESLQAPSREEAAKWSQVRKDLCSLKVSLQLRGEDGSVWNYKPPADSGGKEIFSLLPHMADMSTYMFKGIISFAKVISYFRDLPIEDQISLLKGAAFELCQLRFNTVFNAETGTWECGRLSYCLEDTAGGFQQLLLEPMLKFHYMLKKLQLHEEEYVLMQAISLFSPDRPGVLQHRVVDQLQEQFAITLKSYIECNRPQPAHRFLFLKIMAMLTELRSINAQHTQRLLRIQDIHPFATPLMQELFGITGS

As to `CC/C=C\C/C=C\C/C=C\C/C=C\C/C=C\C/C=C\CCC(=O)O`, the Potency entry (in [1]; in the assay on 3D7; in the assay with AA1029; in the assay on AS120; in the assay on ATS189) was “inactive” throughout. The compound was classed as inactive in [2] and in assay [3]. Further, the activity, negative = inhibition in [4] (parasite line A) is -24.9% (inactive); in [4] (parasite line B), -13.6% (inactive). Further, in the assay on 7G8, the Potency is 12.6 µM (active).
For `CC1=CCC2CC1C2(C)C` (stereo not given), the Potency entry (in assay [1]; in the assay on 3D7; with 7G8; with AA1029; in the assay with AS120; in the assay on ATS189) was “inactive” throughout. The result in assay [2] and in assay [3] was inactive. In addition, the activity, negative = inhibition is 10.5% (inactive) in assay [4] (parasite line A) and 12.9% (inactive) in assay [4] (parasite line B).
On to `CCC[C@@H]1C[C@@H](C(=O)N[C@@H]([C@H]2O[C@H](SC)[C@H](O)[C@@H](O)[C@H]2O)[C@H](C)Cl)N(C)C1`, for which the Z-AUC in [5] was 1.72 (inactive); in assay [5] (setting [6]), 1.69; in assay [5] (measured here: PEO4 Z-AUC) it was 1.63.
For the compound `CC/C=C\C/C=C\C/C=C\CCCCCCCC(=O)O`, the Potency result (in assay [1]; in the assay with 3D7; in the assay with AA1029; in the assay with AS120; in the assay with ATS189) was “inactive” each time. Further, the compound was called inactive in assay [2] and in assay [3]. The activity, negative = inhibition in [4] (parasite line A) is -1.47% (inactive); in assay [4] (parasite line B) it was -1.74% (inactive).
On to `C=CCN1CCCC1CNC(=O)c1cc(S(N)(=O)=O)cc(OC)c1OC` (stereo not given), for which the activity, negative = inhibition in assay [4] (parasite line A) was -0.688% (inactive); in assay [4] (parasite line B), 8.33% (inactive). Besides, the Potency result with 3D7, in the assay on 7G8, with AA1029, in the assay with AS120 and in the assay with ATS189 was “inactive” throughout.
For the compound `NC[C@H]1O[C@H](O[C@H]2[C@H](O)[C@@H](O[C@H]3O[C@H](CO)[C@@H](O)[C@H](N)[C@H]3O)[C@H](N)C[C@@H]2N)[C@H](N)C[C@@H]1O`, the Z-AUC in assay [5] is -0.784 (inactive); in assay [5] (setting [6]) it was -0.522; in assay [5] (measured here: PEO4 Z-AUC), -0.139.
For `CN[C@@H]1[C@@H](O)[C@@H](O[C@@H]2[C@@H](O)[C@H](O[C@H]3O[C@H](CN)[C@@H](O)[C@H](O)[C@H]3O)[C@@H](N)C[C@H]2NC(=O)C(O)CN)OC[C@]1(C)O` (stereo not given in full) the same measures were -1.59 (inactive), -0.482 and -1.12.
Take `CC(C)Cc1ccc([C@@H](C)C(=O)NS(C)(=O)=O)cc1`: the results for the Z-AUC in assay [5], in assay [5] (setting [6]) and in assay [5] (measured here: PEO4 Z-AUC) were 1.32 (inactive), 0.781 and 0.752, respectively. The activity, negative = inhibition in assay [4] (parasite line A) was 3.44% (inactive); in assay [4] (parasite line B), -5.62% (inactive). Also, the Potency entry in the assay on 3D7, with 7G8, with AA1029, in the assay with AS120 and in the assay on ATS189 was “inactive” each time.
As for `CCCCCCCCCCCC(=O)OCC(O)CO` (stereo not given), the Potency result (in [1]; with 3D7; with 7G8; in the assay with AA1029; with AS120; in the assay on ATS189) was “inactive” throughout. For the same compound, the compound was called inactive in assay [2] and in assay [3]. In addition, the activity, negative = inhibition in [4] (parasite line A) was 0.724% (inactive); in assay [4] (parasite line B), -1.86% (inactive).
Consider `N#Cc1ccc2c(c1)N(CCCN1CCC(O)CC1)c1ccccc1S2`, for which the activity, negative = inhibition in [4] (parasite line A) is -11.2% (inactive); in [4] (parasite line B), -26.8% (inactive). Also, the Potency result with 3D7 was “inactive”. In addition, the Potency in the assay on 7G8 was 12.6 µM (active); in the assay on AA1029, 11.2 µM (active).
On to `C[C@H]1O[C@@H](O[C@H]2[C@@H](O)C[C@H](O[C@H]3[C@@H](O)C[C@H](O[C@H]4CC[C@@]5(C)[C@H](CC[C@@H]6[C@@H]5C[C@@H](O)[C@]5(C)[C@@H](C7=CC(=O)OC7)CC[C@]65O)C4)O[C@@H]3C)O[C@@H]2C)C[C@H](O)[C@@H]1O`, for which the Z-AUC is -1.16 (inactive) in [5], -1.92 in assay [5] (setting [6]) and -1.33 in assay [5] (measured here: PEO4 Z-AUC). The activity, negative = inhibition in [4] (parasite line A) is -10.9% (inactive); in assay [4] (parasite line B), 10.4% (inactive). The Potency entry with 3D7, in the assay with AA1029, in the assay with AS120 and with ATS189 was “inactive” throughout. In addition, in the assay on 7G8, the Potency is 11.2 µM (active).

(Values after PubChem BioAssay (NCATS).)
